PubChem BioAssay (NCI)
About 79,000 compounds went through this panel and 15% of them were active in at least one assay; those are over-represented in the sample as a whole. Active and inactive are the calls of the source. Rule as the data show it: active = growth inhibition above about 70%; inactive = the rest.

Legend:
[1] = NCI Yeast Anticancer Drug Screen. Data for the rad52 strain (AID 147);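 also: 0% = growth of vehicle-treated control cultures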; details: S. cerevisiae rad52 mutant growth inhibition, stronger effect = higher value
In short: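 Read-out: growth inhibition versus vehicle-treated controls. Cells were a DNA repair-deficient yeast strain treated with compounds.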

[2] = NCI Yeast Anticancer Drug Screen. Data for the wt1 strain (AID 149);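 also: 0% = growth of vehicle-treated wt1 cultures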; details: S. cerevisiae wt1 strain (SPY 50644) growth inhibition, stronger effect = higher value
In short: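 wt1 yeast, compound-treated; % growth inhibition vs vehicle control.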

[3] = NCI Yeast Anticancer Drug Screen. Data for the rad50EPP+ strain (AID 151);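 also: 0% = growth of vehicle-treated control cultures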; details: S. cerevisiae rad50 mutant strain, stronger effect = higher value
In short: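 Growth inhibition read against vehicle controls in rad50EPP+ yeast, a strain altered in DNA damage repair, after compound exposure.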

[4] = NCI Yeast Anticancer Drug Screen. Data for the mgt1 strain (AID 153); details: S. cerevisiae mgt1 mutant growth inhibition, stronger effect = higher value
In short: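 mgt1 yeast grown with test compound; read-out is growth inhibition versus vehicle-treated cultures.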

[5] = NCI Yeast Anticancer Drug Screen. Data for the rad50 strain (AID 155);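 also: 0% = growth of vehicle-only cultures of the same strain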; details: S. cerevisiae rad50 strain growth inhibition, stronger effect = higher value
In short: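 Genetically altered yeast (DNA repair pathway); compound treatment; growth inhibition vs vehicle ctrl.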

[6] = NCI Yeast Anticancer Drug Screen. Data for the mec2-1 strain (AID 157); details: S. cerevisiae mec2-1 strain, stronger effect = higher value
In short: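 Yeast mec2-1 mutant treated with compound. Readout: growth inhibition vs vehicle controls.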

[7] = NCI Yeast Anticancer Drug Screen. Data for the rad14 strain (AID 159);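 also: 0% = growth of vehicle-treated control cultures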; details: S. cerevisiae rad14 strain growth inhibition, stronger effect = higher value
In short: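 Test compounds were applied to a repair-deficient yeast strain. Its growth was then compared with that of cultures given vehicle alone, and inhibition was expressed relative to those controls.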

[8] = NCI Yeast Anticancer Drug Screen. Data for the sgs1 mgt1 strain (AID 161);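 also: 0% = growth of cultures given vehicle only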; details: S. cerevisiae sgs1 mgt1 strain, stronger effect = higher value
In short: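 Mutant yeast exposed to compound; growth scored against vehicle-only wells.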

[9] = NCI Yeast Anticancer Drug Screen. Data for the CLN2oe strain (AID 163);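 also: 0% = growth of vehicle-only control cultures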; details: S. cerevisiae CLN2oe strain, stronger effect = higher value
In short: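 Read-out: yeast growth inhibition, expressed relative to vehicle-only controls. The strain bears an engineered cell-cycle alteration.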

[10] = NCI Yeast Anticancer Drug Screen. Data for the cln2 rad14 strain (AID 165);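 also: 0% = growth equal to vehicle treated cultures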; details: S. cerevisiae cln2 rad14 strain, stronger effect = higher value
In short: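 cln2 rad14 yeast strain; compound exposure; growth inhibition read vs vehicle controls.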

[11] = NCI Yeast Anticancer Drug Screen. Data for the bub3 strain (AID 167); details: S. cerevisiae bub3 mutant strain, stronger effect = higher value
In short: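 Yeast carrying a defined mutation is treated with each compound, and growth is compared with that of vehicle-exposed cells to give inhibition.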

[12] = NCI Yeast Anticancer Drug Screen. Data for the wt2 strain (AID 169);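 also: 0% = growth of vehicle-treated yeast cultures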; details: S. cerevisiae wt2 strain growth inhibition, stronger effect = higher value
In short: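 Read-out: growth inhibition versus vehicle-treated control cultures after compound exposure of the yeast strain.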

[13] = NCI Yeast Anticancer Drug Screen. Data for the mlh1 strain (AID 171);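 also: 0% = growth of vehicle-treated control cultures of the same strain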; details: S. cerevisiae mlh1 strain growth inhibition, stronger effect = higher value
In short: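 Read-out: growth inhibition versus vehicle controls. Strain: engineered yeast with a defined DNA repair or cell cycle defect, compound-treated.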

[14] = NCI Yeast Anticancer Drug Screen. Data for the sgs1 strain (AID 173);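 also: 0% = growth of vehicle-only control cultures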; details: S. cerevisiae sgs1 mutant, stronger effect = higher value
In short: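 Read-out: yeast growth inhibition relative to vehicle controls, following compound exposure of a strain with a defined DNA repair/cell cycle alteration.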

[15] = NCI Yeast Anticancer Drug Screen. Data for the mlh1 rad18 strain (AID 175); details: S. cerevisiae mlh1 rad18 strain growth inhibition, stronger effect = higher value
In short: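 Yeast w/ defined DNA-repair lesions; compound exposure; growth vs vehicle controls → % inhibition.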

[16] = NCI Yeast Anticancer Drug Screen. Data for the rad18 strain (AID 177); details: S. cerevisiae rad18 mutant growth inhibition, stronger effect = higher value
In short: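 Readout: growth inhibition vs vehicle controls. Cells: genetically altered yeast strain, DNA repair defect.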

[17] = at 5.0 µM (retest, dose inferred, filed as 0.5)
[18] = at 50.0 µM (retest, dose inferred, filed as 5.0)

Measured: growth inhibition

CN(C)CCNCCCNc1c2ccccc2nc2cccc([N+](=O)[O-])c12
active: [1]; at 11.0 µM 80% | [1]; at 33.0 µM 89% | [1]; at 100.0 µM 94% | [3]; at 33.0 µM 90% | [3]; at 100.0 µM 95% | [5]; at 33.0 µM 88% | [5]; [18] 93% | [5]; at 50.0 µM 80.8% | [5]; at 100.0 µM 94% | [6]; at 33.0 µM 91% | [6]; [18] 98% | [6]; at 50.0 µM 78.7% | [6]; at 100.0 µM 95% | [7]; at 11.0 µM 92% | [7]; at 33.0 µM 97% | [7]; at 100.0 µM 97% | [8]; [17] 73% | [8]; [18] 95% | [8]; at 50.0 µM 79.7% | [9]; at 100.0 µM 81% | [10]; [17] 80% | [10]; [18] 97% | [10]; at 50.0 µM 97.5% | [11]; [18] 72% | [11]; at 100.0 µM 80% | [12]; at 100.0 µM 91% | [13]; at 100.0 µM 74% | [14]; at 11.0 µM 76% | [14]; at 33.0 µM 84% | [14]; at 100.0 µM 89% | [15]; [17] 73% | [15]; [18] 97% | [15]; at 50.0 µM 88.7% | [16]; at 1.2 µM 88% | [16]; at 3.7 µM 94% | [16]; at 11.0 µM 96% | [16]; at 33.0 µM 96% | [16]; at 100.0 µM 96%
inactive: [1]; at 1.2 µM 23% | [1]; at 3.7 µM 46% | [2]; at 1.2 µM -14% | [2]; at 3.7 µM 9% | [2]; at 11.0 µM 11% | [2]; at 33.0 µM 20% | [2]; at 100.0 µM 50% | [3]; at 1.2 µM 9% | [3]; at 3.7 µM 26% | [3]; at 11.0 µM 69% | [4]; at 1.2 µM 4% | [4]; at 3.7 µM 18% | [4]; at 11.0 µM 20% | [4]; at 33.0 µM 26% | [4]; at 100.0 µM 58% | [5]; at 1.2 µM 9% | [5]; at 3.7 µM 39% | [5]; [17] 17% | [5]; at 11.0 µM 61% | [6]; at 1.2 µM 22% | [6]; at 3.7 µM 18% | [6]; [17] 17% | [6]; at 11.0 µM 50% | [7]; at 1.2 µM -2% | [7]; at 3.7 µM 46% | [9]; at 1.2 µM -2% | [9]; at 3.7 µM -4% | [9]; at 11.0 µM 2% | [9]; at 33.0 µM 22% | [11]; at 1.2 µM -5% | [11]; at 3.7 µM -11% | [11]; [17] -12% | [11]; at 11.0 µM -11% | [11]; at 33.0 µM 6% | [11]; at 50.0 µM -3.8% | [12]; at 1.2 µM 0% | [12]; at 3.7 µM 1% | [12]; at 11.0 µM 11% | [12]; at 33.0 µM 33% | [13]; at 1.2 µM 5% | [13]; at 3.7 µM 18% | [13]; at 11.0 µM 25% | [13]; at 33.0 µM 46% | [14]; at 1.2 µM 31% | [14]; at 3.7 µM 58%

CCN1CCC(O)(c2ccc(Oc3ccc(C)cc3)cc2)C(C(=O)c2ccc(Oc3ccc(C)cc3)cc2)C1 (stereo unspecified)
active: [1]; at 11.0 µM 96% | [1]; at 33.0 µM 95% | [1]; at 100.0 µM 93% | [2]; at 11.0 µM 97% | [2]; at 33.0 µM 96% | [2]; at 100.0 µM 94% | [3]; at 11.0 µM 96% | [3]; at 33.0 µM 94% | [3]; at 100.0 µM 93% | [4]; at 11.0 µM 98% | [4]; at 33.0 µM 96% | [4]; at 100.0 µM 95% | [5]; at 11.0 µM 97% | [5]; at 33.0 µM 95% | [5]; [18] 96% | [5]; at 50.0 µM 85.6% | [5]; at 100.0 µM 94% | [6]; at 11.0 µM 98% | [6]; at 33.0 µM 97% | [6]; [18] 97% | [6]; at 50.0 µM 92% | [6]; at 100.0 µM 94% | [7]; at 11.0 µM 96% | [7]; at 33.0 µM 95% | [7]; at 100.0 µM 92% | [8]; at 50.0 µM 88.8% | [9]; at 11.0 µM 98% | [9]; at 33.0 µM 96% | [9]; at 100.0 µM 91% | [10]; at 50.0 µM 88.2% | [11]; at 11.0 µM 97% | [11]; at 33.0 µM 96% | [11]; at 50.0 µM 89% | [11]; at 100.0 µM 95% | [12]; at 11.0 µM 97% | [12]; at 33.0 µM 96% | [12]; at 100.0 µM 86% | [13]; at 11.0 µM 98% | [13]; at 33.0 µM 97% | [13]; at 100.0 µM 95% | [14]; at 11.0 µM 97% | [14]; at 33.0 µM 96% | [14]; at 100.0 µM 93% | [15]; [18] 95% | [15]; at 50.0 µM 91% | [16]; at 11.0 µM 97% | [16]; at 33.0 µM 96% | [16]; at 100.0 µM 93%
inactive: [1]; at 1.2 µM -28% | [1]; at 3.7 µM -32% | [2]; at 1.2 µM -44% | [2]; at 3.7 µM -31% | [3]; at 1.2 µM -17% | [3]; at 3.7 µM 15% | [4]; at 1.2 µM -7% | [4]; at 3.7 µM 6% | [5]; at 1.2 µM -21% | [5]; at 3.7 µM -20% | [5]; [17] 18% | [6]; at 1.2 µM -9% | [6]; at 3.7 µM -1% | [6]; [17] 2% | [7]; at 1.2 µM -38% | [7]; at 3.7 µM -9% | [8]; [17] 16% | [8]; [18] -2% | [9]; at 1.2 µM 29% | [9]; at 3.7 µM 22% | [10]; [17] 18% | [10]; [18] 10% | [11]; at 1.2 µM 0% | [11]; at 3.7 µM 23% | [11]; [17] 14% | [11]; [18] 15% | [12]; at 1.2 µM -7% | [12]; at 3.7 µM -19% | [13]; at 1.2 µM -7% | [13]; at 3.7 µM -2% | [14]; at 1.2 µM -18% | [14]; at 3.7 µM -22% | [15]; [17] 21% | [16]; at 1.2 µM -20% | [16]; at 3.7 µM 5%
